Assay results published in PubChem BioAssay.
Records with an inconclusive call do not appear. Calls of active or inactive are those of the source.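 Rule for the calls, unless noted: active = normalized viability below 100% at a tested concentration; inactive = the rest.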

How the values were obtained:
[1] = viability loss in pontine glioma line – cell-based, JHH-DIPG-1, MIPE4.0, CellTiter-Glo, qHTS, dose response (AID 1347062; cut-off not given, nearly all actives have AC50 up to about 27 µM;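 for AC50: cells exposed to compound for two days before readout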); settings: JHH-DIPG-1 viability, CellTiter-Glo ATP luminescence
[2] = viability loss in pontine glioma line – cell-based, SU-DIPG-IV, MIPE4.0, CellTiter-Glo, qHTS, dose response (AID 1347063; cut-off not given, nearly all actives have AC50 up to about 30 µM;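 note: compound exposure lasted 48 hours before the viability readout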); settings: CellTiter-Glo ATP luminescence
[3] = viability loss in pontine glioma line – cell-based, SU-DIPG-XXV, MIPE5.0, CellTiter-Glo, qHTS, dose response (AID 1347065; cut-off not given, nearly all actives have AC50 up to about 26 µM;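 note: cells exposed to compound for 48 hours before ATP readout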); settings: CellTiter-Glo ATP luminescence
[4] = growth inhibition of DIPG cells – cell-based, MIPE4.0 library, CellTiter-Glo luminescence, qHTS (AID 1347066; cut-off not given, nearly all actives have AC50 up to about 30 µM;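 note: cells exposed to compound for 48 hours before readout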); settings: SU-DIPG-VI viability, CellTiter-Glo ATP luminescence
[5] = JHH-DIPG-1 glioma cell viability, MIPE5.0 library, CellTiter-Glo luminescence, qHTS (AID 1347067; cut-off not given, nearly all actives have AC50 up to about 26 µM;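 note: cells exposed to compound for 48 hours before readout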); settings: JHH-DIPG-1 glioma viability, CellTiter-Glo ATP luminescence
[6] = growth inhibition of DIPG cells – cell-based, MIPE5.0 library, qHTS (AID 1347068; cut-off not given, nearly all actives have IC50 up to about 30 µM); settings: SU-DIPG-XXV viability
[7] = viability loss with induced miR-34 in A549 – imaging, A549 dox-inducible miR-34, nuclei and caspase counts, primary screen (AID 1347080;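 active = compounds whose cell count with miR-34 switched on is under 0.7 times the count with it off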); settings: A549 miR-34 inducible, Hoechst nuclei count, 48 h
[8] = viability loss in pontine glioma line – cell-based, SU-DIPG-XIII, MIPE4.0, CellTiter-Glo, qHTS, dose response (AID 1347061; cut-off not given, nearly all actives have AC50 up to about 37 µM;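 note: cells exposed to compound for 48 hours before readout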); settings: CellTiter-Glo ATP luminescence
[9] = viability loss in pontine glioma line – cell-based, SU-DIPG-XIII, MIPE5.0, CellTiter-Glo, qHTS, dose response (AID 1347064; cut-off not given, nearly all actives have AC50 up to about 23 µM;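 for AC50: cells exposed to compound for 48 hours before the viability read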); settings: CellTiter-Glo ATP luminescence
[10] = MELAS cybrid and Rieske KO viability enhancers – cell-based, MELAS cybrids, Rieske KO mouse fibroblasts, CellTiter-Glo, primary screen (AID 1508586;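 active = mean z-score across replicates of 1.96 or higher in either the MELAS or the Rieske mutant cell line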;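 note: z relative to plate mean and SD of compound and empty wells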); settings: low glucose
[11] = compounds altering HSF1 focus formation in cells – imaging, Selleck Cancer Library (AID 1347162; in the data active = plate-normalised HSF1 focus index below about 0.46); settings: human cells, HSF1 nuclear foci imaging, at 10 µM; SSMD: measured here: HSF1 foci SSMD mean; cell count: measured here: cell number; plate-normalised HSF1 focus index: stronger effect = lower value
[12] = drug combination growth inhibition, ovarian cancer – cell-based, oncology-focused library, rucaparib conditional, profiling panel (AID 1508598); settings: patient-derived ovarian cancer cells, CellTiter-Glo viability, 144 h, stronger effect = lower value
[13] = stronger effect = lower value, cell number ratio, induced over uninduced
[14] = measured here: relative caspase fold change +Dox/-Dox
[15] = measured here: total cells with miR-34 induction, stronger effect = lower value
[16] = measured here: total cells without miR-34 induction
[17] = MELAS cybrid survival, CellTiter-Glo 48 h, stronger effect = higher value
[18] = Rieske KO mouse fibroblast survival, CellTiter-Glo 72 h

Nc1nc(OCc2ccccc2)c2[nH]cnc2n1
1.25: fold change [7, 14]
8910: cell count [7, 15]
inactive: outcome [1] | outcome [2] | outcome [3] | outcome [4] | outcome [5] | outcome [6] | fold change [7, 13] 0.895
9960: cell count [7, 16]

CN(C1CCc2c(c3ccccc3n2CC(=O)O)C1)S(=O)(=O)c1ccc(F)cc1 (stereo not given)
6410: cell count [7, 15]
inactive: outcome [8] | outcome [4] | fold change [7, 13] 1.07
5990: cell count [7, 16]
0.901: fold change [7, 14]

Oc1ccc(C2=Cc3ccc(O)cc3OC2)cc1
inactive: outcome [3]
active: AC50 [1] 8330 nM | AC50 [2] 3320 nM

Cc1noc(-c2ccc(CSCCC(=O)O)cc2)c1NC(=O)OC(C)c1ccccc1Cl (stereo not given)
6620: cell count [7, 15]
7460: cell count [7, 16]
0.718: z-score [10, 18]
1.07: fold change [7, 14]
inactive: outcome [1] | outcome [2] | outcome [9] | outcome [3] | outcome [4] | outcome [5] | outcome [6] | fold change [7, 13] 0.888 | z-score [10, 17] -0.439

CC1(O)CC(c2nc(-c3ccc4ccc(-c5ccccc5)nc4c3)c3c(N)nccn23)C1 (stereo not given)
6580: cell count [11]
2240: cell count [7, 15]
0.283: z-score [10, 18]
inactive: outcome [6] | fold change [7, 13] 1.03 | plate-normalised HSF1 focus index [11] 1.1 | z-score [10, 17] -0.422 | viability ([12]; at 0.000305 µM, OCI-C5x cells, with rucaparib 10 µM, 100% = cells with rucaparib alone) 114% | viability ([12]; at 0.000305 µM, OCI-C5x cells, without rucaparib) 139% | viability ([12]; at 0.000305 µM, OCI-P5x cells, with rucaparib 20 µM, 100% = cells with rucaparib alone) 109% | viability ([12]; at 0.000305 µM, OCI-P5x cells, without rucaparib) 106% | viability ([12]; at 0.00122 µM, OCI-C5x cells, with rucaparib 10 µM, 100% = cells with rucaparib alone) 121% | viability ([12]; at 0.00122 µM, OCI-C5x cells, without rucaparib) 130% | viability ([12]; at 0.00122 µM, OCI-P5x cells, with rucaparib 20 µM, 100% = cells with rucaparib alone) 104% | viability ([12]; at 0.00122 µM, OCI-P5x cells, without rucaparib) 104% | viability ([12]; at 0.00488 µM, OCI-C5x cells, with rucaparib 10 µM, 100% = cells with rucaparib alone) 111% | viability ([12]; at 0.00488 µM, OCI-C5x cells, without rucaparib) 124% | viability ([12]; at 0.00488 µM, OCI-P5x cells, without rucaparib) 105% | viability ([12]; at 0.0195 µM, OCI-C5x cells, with rucaparib 10 µM, 100% = cells with rucaparib alone) 115% | viability ([12]; at 0.0195 µM, OCI-C5x cells, without rucaparib) 127% | viability ([12]; at 0.0195 µM, OCI-P5x cells, with rucaparib 20 µM, 100% = cells with rucaparib alone) 104% | viability ([12]; at 0.0195 µM, OCI-P5x cells, without rucaparib) 106% | viability ([12]; at 0.0781 µM, OCI-C5x cells, with rucaparib 10 µM, 100% = cells with rucaparib alone) 114% | viability ([12]; at 0.0781 µM, OCI-C5x cells, without rucaparib) 133% | viability ([12]; at 0.0781 µM, OCI-P5x cells, with rucaparib 20 µM, 100% = cells with rucaparib alone) 101% | viability ([12]; at 0.0781 µM, OCI-P5x cells, without rucaparib) 113% | viability ([12]; at 0.313 µM, OCI-C5x cells, with rucaparib 10 µM, 100% = cells with rucaparib alone) 133% | viability ([12]; at 1.25 µM, OCI-C5x cells, with rucaparib 10 µM, 100% = cells with rucaparib alone) 145% | viability ([12]; at 1.25 µM, OCI-C5x cells, without rucaparib) 134% | viability ([12]; at 5 µM, OCI-C5x cells, with rucaparib 10 µM, 100% = cells with rucaparib alone) 168% | viability ([12]; at 5 µM, OCI-C5x cells, without rucaparib) 153%
0.898: fold change [7, 14]
active: AC50 [1] 1480 nM | AC50 [2] 14800 nM | AC50 [9] 590 nM | AC50 [3] 332 nM | AC50 [4] 332 nM | AC50 [5] 11800 nM | viability ([12]; at 0.00488 µM, OCI-P5x cells, with rucaparib 20 µM, 100% = cells with rucaparib alone) 99.9% | viability ([12]; at 0.313 µM, OCI-C5x cells, without rucaparib) 57.9% | viability ([12]; at 0.313 µM, OCI-P5x cells, with rucaparib 20 µM, 100% = cells with rucaparib alone) 88.6% | viability ([12]; at 0.313 µM, OCI-P5x cells, without rucaparib) 96% | viability ([12]; at 1.25 µM, OCI-P5x cells, with rucaparib 20 µM, 100% = cells with rucaparib alone) 41.3% | viability ([12]; at 1.25 µM, OCI-P5x cells, without rucaparib) 66.2% | viability ([12]; at 5 µM, OCI-P5x cells, with rucaparib 20 µM, 100% = cells with rucaparib alone) 7.72% | viability ([12]; at 5 µM, OCI-P5x cells, without rucaparib) 32.8%
1.94: SSMD [11]
2180: cell count [7, 16]
